The text below walks through data of PubChem BioAssay AID652115 (Broad Institute, 2013).

Molecules are shown by their SMILES. Values joined by “and” are separate entries in the source; they are usually repeats but may differ in a detail not shown here. Identical values can stand only once. In all, about 330,000 compounds went through this assay and about 3,800 (1.2%) were called active. No stated cut-off is given here; in the data, active means inhibition above about 15%; inconclusive means no clear call, values can overlap the other calls; inactive means below that. The list comes from a sample in which actives are over-represented; it also holds similar structures and randomly drawn compounds. Some compounds were tested as several samples or in several runs, with calls that do not always agree.

NAD-dependent protein deacylase sirtuin-5, mitochondrial (Homo sapiens), sequence (Q9NXA8 whole entry, looked up): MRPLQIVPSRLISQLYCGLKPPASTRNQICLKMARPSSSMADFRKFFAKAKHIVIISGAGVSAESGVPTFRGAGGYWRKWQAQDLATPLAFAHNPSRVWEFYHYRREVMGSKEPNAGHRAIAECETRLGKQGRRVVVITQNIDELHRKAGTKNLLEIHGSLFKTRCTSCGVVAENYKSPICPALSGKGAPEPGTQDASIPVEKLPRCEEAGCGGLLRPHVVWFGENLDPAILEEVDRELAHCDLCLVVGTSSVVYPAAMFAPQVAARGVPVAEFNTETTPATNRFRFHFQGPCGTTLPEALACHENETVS

This assay has as its target NAD-dependent protein deacylase sirtuin-5, mitochondrial (Homo sapiens) (UniProt Q9NXA8). Kind of assay: blockers of sirtuin-5 deacylase activity – biochemical, fluorescence imaging, single point, set 5, primary screen (AID 652115). Conditions: Purified SirT5, succinyl-peptide AMC, trypsin-coupled fluorescence; at 15 µM; stronger effect = higher value.
In the case of `C[C@H]1CN([C@@H](C)CO)C(=O)c2cc(NC(=O)Cc3cn(C)c4ccccc34)ccc2O[C@H]1CN(C)Cc1ccc(Cl)c(Cl)c1`, the inhibition – broadly, the drop in the measured response relative to a control, in per cent – is 7.81% (inactive). In the case of `O=C(Nc1ccc(F)cc1)N[C@H]1CC[C@H](CCn2cc(-c3ccc(F)cc3)nn2)O[C@@H]1CO`, the inhibition was 3.97% (inactive). To `O=C(Nc1c(C(=O)N2CCCCC2)cnn1-c1ccccc1)c1ccco1` belongs 0.316% (inactive); to `CC(C)CN(C(=O)c1cccc(S(=O)(=O)N2CCCCC2)c1)C1CCS(=O)(=O)C1` (centres undefined), -1.89% (inactive); to `CC(Sc1nnc(CNC(=O)c2ccccc2F)n1C)C(=O)Nc1nccs1` (centres undefined), -2.13% (inactive).

As for `C[C@H](CO)N1C[C@H](C)[C@H](CN(C)C(=O)c2cccnc2)Oc2ncc(C3=CCCC3)cc2C1=O`, the inhibition was -8.88% (inactive). With `Cc1ccccc1S(=O)(=O)N[C@H]1CC[C@@H](CCn2cc(Cc3ccccc3)nn2)O[C@H]1CO`, the inhibition is 31.4% (active).

On to `C[C@H]1CN([C@@H](C)CO)S(=O)(=O)c2ccc(C#CC3CCCC3)cc2O[C@H]1CN(C)C(=O)Cc1ccncc1`, for which the inhibition is -0.107% (inactive). To `Cc1ccc(SCC(=O)Nc2nncs2)cc1` belongs -2.47% (inactive); to `O=C(NC(c1ccc(-c2ccccc2)cc1)c1cnccn1)C1CCN(CCOc2ccc(Cl)cc2Cl)CC1` (centres undefined), -0.795% (inactive).

For the compound `COc1ccc(NC(=O)c2ccccc2CC[N+](=O)[O-])cc1`, the inhibition is -2.27% (inactive). With `CC(C)CC#Cc1ccc2c(c1)O[C@H](CN(C)S(=O)(=O)c1cccc(F)c1)[C@@H](C)CN([C@@H](C)CO)S2(=O)=O`, the inhibition was 19.1% (active). The result for `CCS(=O)(=O)N1CC(=O)N2[C@H](CO)[C@@H](c3ccc(C#CC4CCCC4)cc3)[C@@H]2C1` reads -0.752% (inactive). The result for `CN(C)CC(=O)Nc1ccc2c(c1)[C@H]1C[C@H](CC(=O)NCc3ccccn3)O[C@@H](CO)[C@H]1O2` reads -6.14% (inactive). Turning to `COc1ccc(S(=O)(=O)N(C)C[C@@H]2OCCCC[C@@H](C)Oc3ccc(NS(=O)(=O)c4ccccc4)cc3C(=O)N([C@@H](C)CO)C[C@H]2C)cc1`, the inhibition is 4.81% (inactive).

Turning to `CC(=O)c1nc2ccccc2n1Cc1ccccc1`, the inhibition was -2.51% (inactive). Regarding `O=C(COC(=O)c1ccc(O)cc1O)NC(=O)c1ccccc1`, the inhibition was 0.616% (inactive). To `C/C=C/c1ccc2c(c1)O[C@@H](CN(C)S(=O)(=O)c1ccc(F)cc1)[C@@H](C)CN([C@H](C)CO)S2(=O)=O` belongs 7.93% (inactive); to `C[C@H](CO)N1C[C@H](C)[C@@H](CN(C)S(=O)(=O)c2cccc(F)c2)Oc2cc(C#CCN(C)C)ccc2S1(=O)=O`, 0.005% (inactive); to `Cc1cc(=O)[nH]c(N/N=C/c2ccc3c(c2)OCCO3)n1`, 2.57% (inactive).

In the case of `COC(=O)C1=C(C)N(C)C(=O)NC1c1ccc([N+](=O)[O-])o1` (centres undefined), the inhibition is 17.2% (active).

Regarding `C[C@@H]1CN([C@@H](C)CO)C(=O)c2cc(NC(=O)Nc3cccc4ccccc34)ccc2O[C@@H](C)CCCCO[C@@H]1CN(C)S(=O)(=O)c1ccc(Cl)cc1`, the inhibition is 18.7% (active). To `CN1c2ccc(-c3cccc(F)c3)cc2[C@@H]2[C@@H](CCN2C(=O)Nc2ccccc2F)[C@@H]1CO` belongs -18.1% (inactive); to `Cc1noc(C)c1NC(=O)Nc1ccc2c(c1)C(=O)N([C@@H](C)CO)C[C@@H](C)[C@H](CN(C)C)O2`, -1.93% (inactive).

For the compound `COc1ccc(Cn2c(=S)[nH]c3cc(C(=O)N4CCCCC4)ccc3c2=O)cc1`, the inhibition was 16.6% (active). Take `N#Cc1ccc(-c2ccc(C3[C@@H]4CN(S(=O)(=O)c5ccccc5F)C[C@H]3N4)cc2)cc1` (some centres undefined): the inhibition was -1.48% (inactive) and -0.825% (inactive). Regarding `C[C@@H](NC(=O)C[C@H]1C=C[C@@H](NC(=O)CN2CCOCC2)[C@@H](CO)O1)c1ccccc1`, the inhibition was 0.512% (inactive). To `C[C@H]1CN([C@@H](C)CO)C(=O)c2cc(NC(=O)Nc3ccc4c(c3)OCO4)ccc2O[C@@H]1CN(C)CC1CCCCC1` belongs 6.87% (inactive). The result for `O=C(COC(=O)c1ccccc1)c1ccc2c(c1)OCCO2` reads 0.878% (inactive). To `COc1ccc2c3c([nH]c2c1)[C@H](CO)N(C(=O)C1CCCCC1)CC31CCN(C(=O)c2ccncc2)CC1` belongs -1.36% (inactive). With `Cc1cccc(-c2ccc(C3[C@@H]4CN(C(=O)Nc5ccc(C(F)(F)F)cc5)C[C@H]3N4)cc2)c1` (some centres undefined), the inhibition is 7.01% (inactive) and 16.1% (active). The result for `COc1ccccc1NC(=O)N(C)C[C@H]1Oc2cc(Br)ccc2S(=O)(=O)N([C@H](C)CO)C[C@@H]1C` reads -3.29% (inactive) and -0.792% (inactive); that for `COc1ccccc1S(=O)(=O)N1C[C@@H]2N[C@H](C1)C2c1ccc(-c2cccc(C)c2)cc1` (some centres undefined), 1.28% (inactive) and 16.2% (active).

As for `NC(=O)Cn1c(=O)oc2ccccc21`, the inhibition was 23.1% (active).

Take `O=C(NCCCc1ccccc1)C1CCC(=O)N(CCc2ccc(Cl)cc2)C1` (centres undefined): the inhibition is -3.16% (inactive).

As to `COc1ccc(CN(C)C[C@@H]2OCCCC[C@H](C)Oc3ccc(NS(=O)(=O)c4ccc(F)cc4)cc3C(=O)N([C@H](C)CO)C[C@H]2C)cc1`, the inhibition was -3.51% (inactive). The result for `C[C@@H]1CN([C@@H](C)CO)C(=O)c2cc(-c3ccc(C#N)cc3)cnc2O[C@@H]1CN(C)Cc1cccnc1` reads -2.7% (inactive). To `CN(C)Cc1cn(CC[C@H]2CC[C@H](NC(=O)Nc3ccccc3F)[C@@H](CO)O2)nn1` belongs -13.2% (inactive); to `O=S(=O)(Cc1ccccc1)c1nc2ccccc2n1Cc1ccccn1`, 21.7% (active). Turning to `O=C(C[C@H]1C[C@@H]2c3cc(NC(=O)C4CCC4)ccc3O[C@@H]2[C@H](CO)O1)NCCN1CCCCC1`, the inhibition was -1.29% (inactive). The result for `CC1COc2ccccc2N1C(=O)c1cccnc1Cl` (centres undefined) reads -1.34% (inactive); that for `C[C@@H]1CCCCO[C@@H](CN(C)Cc2ccc3c(c2)OCO3)[C@H](C)CN([C@@H](C)CO)C(=O)c2cc(NS(C)(=O)=O)ccc2O1`, -3.83% (inactive). Take `CCOC(=O)[C@]12CCCC=C1N(CCC1=CCCCC1)C(=O)[C@H](CC(=O)N1CCCCC1)C2`: the inhibition was -0.497% (inactive). Consider `Cc1cccc(-n2c(C)cc(/C=N\NC(=O)c3cccs3)c2C)c1`, for which the inhibition is -1.07% (inactive). The result for `Cc1ccc(NC(=O)Cn2sc3ccccc3c2=O)cc1` reads 19.6% (active). To `C[C@@H]1CN([C@H](C)CO)C(=O)c2cccc(NS(=O)(=O)c3ccc(Cl)cc3)c2O[C@H]1CN(C)Cc1ccc(C(F)(F)F)cc1` belongs 2.17% (inactive).

For `COc1cccc(-c2ccc3n(c2=O)C[C@@H]2[C@@H](CO)[C@H](C(=O)N4CCCCC4)N[C@H]32)c1`, the inhibition is -26.1% (inactive).

Take `COc1ccccc1NC(=O)N1CCCCN2[C@H](CO)[C@H](c3ccc(C#CC4CC4)cc3)[C@@H]2C1`: the inhibition was 0.625% (inactive).

For the compound `O=C(C1CCCCC1)N1C[C@@H]2N[C@H](C1)C2c1ccc(-c2cccc(F)c2)cc1` (some centres undefined), the inhibition is 1.22% (inactive) and 3.71% (inactive).
